Out of some 110,000 compounds screened, about 80 (0.07%) were called active. This is one part of a sample in which actives are shown more often than they occur.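 How the source made its calls: active means inhibition above the mean of the plate negative controls plus 5 SD (cut at about 13% in these data); inactive means the rest.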
test: inhibitors of macrophage phagocytosis, primary screen, imaging, J774A.1 cells, IgG beads (AID 1029); settings: J774A.1 macrophage IgG-bead phagocytosis, at 5 µM, hits give high values;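 further: phagocytic index as fraction of beads internalized from green versus red external bead signal; plate controls were DMSO negative control for no effect and cytochalasin-D positive control for full effect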

inhibition, inactive:
O=C1OC(OC(=O)c2ccccc2Br)C(N2CCOCC2)=C1Cl (stereo not given) -11.1%
O=C(/C=C\c1ccc2c(c1)OCO2)NC1(C(=O)Nc2ccc3c(c2)OCCO3)CCCCC1 -2.27%
CCOc1ccc2nc(NC(=O)c3cc([N+](=O)[O-])ccc3N3CCOCC3)sc2c1 3.64%
COc1ccc(Cc2nnc(N/N=C/c3ccccc3O)[nH]c2=O)cc1OC -6.04%
Cc1ccc(-n2[nH]c(C)c(/C=N/NC(=O)c3cccc([N+](=O)[O-])c3)c2=O)cc1C -4.72%
COC(=O)c1c(NC(=O)CN2CCN(S(=O)(=O)c3ccccc3[N+](=O)[O-])CC2)sc2c1CCC(C)C2 (stereo not given) -4.89%
Cc1scc(C(=O)NNC(=S)NCc2ccccc2)c1C -4.2%
C=CCc1ccccc1OCC(=O)N/N=C/c1ccccc1OCC 1.26%
CC(C)C(C)(C#N)NC(=O)CSc1nc2scc(-c3ccccc3)c2c(=O)[nH]1 (stereo not given) -2.01%
COc1cc(/C=C/C(=O)N2c3ccccc3Sc3ccc(C(F)(F)F)cc32)cc(OC)c1OC -3.45%
O=C(O)c1cccc(N2C(=O)Nc3ccccc3N2O)c1 -9.86%
CC(C)CNC(=S)Nc1ccc(F)cc1 -3.14%
CCOC(=O)CNC(=O)/C=C/c1c(Cl)cccc1Cl -2.32%
O=C(/C=C\c1cn(-c2ccccc2)nc1-c1cccs1)N1CCOCC1 -5.61%
CCCOc1ccc(NC(=O)C2OC3OC(C)(C)OC3C3OC(C)(C)OC23)cc1 (stereo not given) -11.4%
COc1ccc(-c2csc3ncnc(Oc4ccc5c(C)cc(=O)oc5c4)c23)cc1 -2.34%
CCc1ccc(-c2cc(C(=O)NN3CCN(C)CC3)c3ccccc3n2)cc1 -2.84%
c1ccc(-c2cc3c(NCC4COc5ccccc5O4)ncnc3s2)cc1 (stereo not given) -5.69%
CCc1cccc(NC(=O)CCC(=O)O)c1 -2.13%
O=C(CNS(=O)(=O)c1ccccc1)NCC(=O)OCc1ccccc1F -3.58%
